From PubChem BioAssay (NCATS)
Results filed as inconclusive are left out. A number with no mark means an inactive call. Active and inactive are the calls of the source. The call rests on the fitted dose curve; in most records, active means well fitted inhibition curve with a large enough effect; inconclusive means small, poorly fitted or top-dose-only effect; inactive means flat fitted curve, though single readings scatter.

Target: Ubiquitin carboxyl-terminal hydrolase 1 (Homo sapiens) (UniProt O94782)
Sequence (O94782 whole entry, looked up): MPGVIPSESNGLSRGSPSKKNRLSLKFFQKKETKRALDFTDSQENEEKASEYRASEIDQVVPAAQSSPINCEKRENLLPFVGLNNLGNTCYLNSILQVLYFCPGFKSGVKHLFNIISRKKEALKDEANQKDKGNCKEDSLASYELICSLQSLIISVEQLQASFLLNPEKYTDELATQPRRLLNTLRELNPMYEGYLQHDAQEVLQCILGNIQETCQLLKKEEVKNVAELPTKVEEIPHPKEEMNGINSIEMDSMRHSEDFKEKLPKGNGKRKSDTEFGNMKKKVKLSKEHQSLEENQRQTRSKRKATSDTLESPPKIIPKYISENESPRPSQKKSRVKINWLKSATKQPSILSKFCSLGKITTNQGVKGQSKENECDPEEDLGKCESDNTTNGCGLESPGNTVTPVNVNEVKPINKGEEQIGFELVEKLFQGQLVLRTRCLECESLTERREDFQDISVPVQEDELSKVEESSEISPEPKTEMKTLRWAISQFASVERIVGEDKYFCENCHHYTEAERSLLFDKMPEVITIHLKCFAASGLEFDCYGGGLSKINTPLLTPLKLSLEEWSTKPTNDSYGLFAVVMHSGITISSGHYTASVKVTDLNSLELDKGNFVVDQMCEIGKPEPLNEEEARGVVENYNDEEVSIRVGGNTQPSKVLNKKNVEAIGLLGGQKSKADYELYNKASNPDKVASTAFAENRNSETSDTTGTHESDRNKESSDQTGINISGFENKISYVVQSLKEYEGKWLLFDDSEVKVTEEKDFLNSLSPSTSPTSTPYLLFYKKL
Assay: Inhibitors of USP1/UAF1: Pilot qHTS (AID 504865); further: nearly all actives have a fitted effect of over 35% in size;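 on activity change, negative = inhibition: rhodamine fluorescence freed from ubiquitin-rhodamine substrate followed over time; top concentration of the series differs between compounds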
Settings: purified USP1/UAF1, Ub-rhodamine cleavage fluorescence; series mostly up to 114 µM; activity change, negative = inhibition: at the top concentration
Text: Deubiquitinating enzymes (DUBs) are a class of enzymes that can cleave isopeptide bond formed between the C-terminal carboxylate of ubiquitin and a lysine side-chain amino group on the target protein. Among them, ubiquitin specific proteases (USPs) constitute the largest DUB family. Human USPs are emerging as promising targets for pharmacological intervention because of their connection to a number of human diseases, including prostate, colon and breast cancer (1, 2), pediatric acute lymphoblastic leukemia (3), and familial cylindromatosis (4). The advantage of inhibiting USPs lies in the potential specificity of therapeutic intervention that can lead to better efficacy and reduce nonspecific side effects.
In a collaboration between the University of Delaware and the NIH Chemical Genomics Center, a high-throughput screen assay was developed to screen for USP1/UAF1 inhibitors. This miniaturized assay has a fluorescent read-out and is used to screen the NIH Molecular Libraries Small Molecule Repository (MLSMR) in order to identify a small molecule that inhibits USP1.
NIH Chemical Genomics Center [NCGC]
NIH Molecular Libraries Probe Centers Network [MLPCN]
Assay Submitter (PI): Zhihao Zhuang, University of Delaware
1. Priolo, C., et al. (2006) The isopeptidase USP2a protects human prostate cancer from apoptosis. Cancer Res 66, 8625-8632
2. Popov, N., et al. (2007) The ubiquitin-specific protease USP28 is required for MYC stability. Nat Cell Biol 9, 765-774
3. De Pitta, C., et al. (2005) A leukemia-enriched cDNA microarray platform identifies new transcripts with relevance to the biology of pediatric acute lymphoblastic leukemia. Haematologica 90, 890-898
4. Kovalenko, A., et al. (2003) The tumour suppressor CYLD negatively regulates NF-kappaB signalling by deubiquitination. Nature 424, 801-805
3 microliters of reagents (buffer in columns 3 and 4 as negative control and 1nM USP1/UAF1 complex in columns 1, 2, and 5-48) are dispensed into Greiner black solid bottom 1536-well assay plates. Compounds are then transferred via Kalypsys pin tool equipped with 1536-pin array (10nl slotted pins, V&P Scientific, San Diego, CA). Following an incubation step of 15 min at room temperature, 1ul of Ub-Rho substrate (150nM final concentration) is added to initiate the reaction. The plates are immediately centrifuged at 1000 rpm for 15 seconds, and subsequently transferred to a ViewLux high-throughput CCD imager (PerkinElmer) wherein kinetic measurements of fluorescence are acquired using 480 nm excitation/540 nm emission filter set (6 reads every 60 seconds, see Table 1). All reagents are diluted in an assay buffer consisting of 50mM HEPES (pH 7.8), 0.5mM EDTA, 0.1 mg/ml BSA, 1mM TCEP, and 0.01% Tween-20.
On the % scale 0 is the no-effect control and ±100 the full control effect; potency means the concentration at half of the fitted maximal effect.

In order of falling “activity change, negative = inhibition” value:
1. N[C@H](C(=O)O)c1ccc(C(=O)O)cc1  7.24%
2. CC(=O)O[C@H](CC(=O)O)C[N+](C)(C)C  6.52%
3. CCC(=O)N[C@@H]1CCc2cccc(OC)c2C1  1.6%
4. N=C(N)SCCc1ccc(OCc2ccc([N+](=O)[O-])cc2)cc1  1.02%
5. CCCN=C(N)NCCC[C@H](N)C(=O)O  0.909%
6. CCOC(OCC)P(=O)(O)CCCNCc1ccc(Cl)c(Cl)c1  0.324%
7. C[C@H](O)CO[C@H]1[C@H]2O[C@H]3[C@H](O)[C@@H](O)[C@@H](O[C@H]4[C@H](O)[C@@H](O)[C@@H](O[C@H]5[C@H](O)[C@@H](O)[C@@H](O[C@H]6[C@H](O)[C@@H](OC[C@H](C)O)[C@@H](O[C@H]7[C@H](O)[C@@H](OC[C@H](C)O)[C@@H](O[C@H]8[C@H](O)[C@@H](O)[C@@H](O[C@@H]([C@@H]1O)[C@@H](CO)O2)O[C@@H]8CO)O[C@@H]7CO)O[C@@H]6CO)O[C@@H]5CO)O[C@@H]4CO)O[C@@H]3CO  -0.447%
8. Cc1cc(C(=O)O)ccc1[C@H](N)C(=O)O  -1.91%
9. N.N.O=C(O)C1(C(=O)O)CCC1.[Pt+2]  -2.28%
10. Clc1ccccc1CNCC1CCC(CNCc2ccccc2Cl)CC1 (stereo not given)  -3.02%
11. N[C@H](C(=O)O)c1nn[nH]n1  -3.08%
12. COCCNC(=O)COc1ccc(OCCNC[C@@H](O)COc2ccccc2)cc1  -3.59%
13. COc1ccc([N+](=O)[O-])c2c1CCN2C(=O)CC[C@H](N)C(=O)O  -4.84%
14. S=C(Nc1ccccc1)Nc1nccs1  -5.83%
15. CC1O[C@@H](O[C@@H]2C(O)C[C@H](O[C@@H]3C(O)C[C@@H](OC4CC[C@@]5(C)C6CC(O)[C@@]7(C)C(C8=CC(=O)OC8)CC[C@@]7(O)C6CC[C@@H]5C4)OC3C)OC2C)CC(O)[C@H]1O (stereo not given in full)  -6.15%
16. O=C1c2ccccc2C(Cc2ccncc2)(Cc2ccncc2)c2ccccc21  -6.29%
17. CCCn1c(=O)c2[nH]c(-c3ccc(OCC(=O)Nc4ccc(C(C)=O)cc4)cc3)nc2n(CCC)c1=O  -6.52%
18. CCn1c(=O)[nH]c2ccccc21  -6.67%
19. C/C=C1\C2C=C(C)CC1(N)c1ccc(=O)[nH]c1C2 (stereo not given)  -7.73%
20. c1cc2c3c(c1)c1c(n3CCNC2)CCCC1  -7.84%
21. O=C1CC2(CCCC2)CC(=O)N1CCCCNC[C@H]1COc2ccccc2O1  -7.98%
22. CC[N+](C)(CC)CC(=O)Nc1c(C)cccc1C  -8.75%
23. Cc1cccc(CCN2CCC(C(=O)c3ccc(NS(C)(=O)=O)cc3)CC2)n1  -8.98%
24. COC(=O)[C@H]1[C@@H]2C[C@H]3c4[nH]c5ccccc5c4CCN3C[C@@H]2CC[C@@H]1O  -10.4%
25. O=C1CC2(CCCC2)CC(=O)N1CCNC[C@H]1COc2ccccc2O1  -10.9%
26. O=C(O)c1c2ccccc2cc2ccccc12  -11.7%
27. N[C@]1(C(=O)O)CCc2cc(P(=O)(O)O)ccc21  -12.9%
28. NCCCCNS(=O)(=O)c1ccc2c(Cl)cccc2c1  -13%
29. C=C[C@@]1(C)CC(=O)[C@@]2(O)[C@@]3(C)[C@@H](O)CCC(C)(C)[C@@H]3[C@H](OC(=O)CCN(C)C)[C@H](OC(C)=O)[C@@]2(C)O1  -13.1%
30. O=C1c2ccccc2C(=O)c2c(NCCc3ccc(O)cc3)ccc(NCCc3ccc(O)cc3)c21  -16.4%

In order of falling “activity change, negative = inhibition” value:
1. COc1ccccc1N1CCN(C[C@@H](O)COc2cccc3ccccc23)CC1  -1.41% [at 54.9 µM]
2. O=C1CC[C@H](N2C(=O)c3ccccc3C2=O)C(=O)N1  -1.49% [at 54.9 µM]
3. CC1=C(\C=C/C(C)=C/C=C\C(C)=C\C(=O)O)C(C)(C)CCC1  -4.59% [at 54.9 µM]
4. O=C(NCCNC[C@@H](O)COc1ccc(O)cc1)N1CCOCC1  -9.9% [at 54.9 µM]

With `C[C@@H]1c2ccccc2CN1CC1=NCCN1` the Potency was 50.1 µM (active).
`N[C@@H](C(=O)O)c1ccc(C(=O)O)c(C(=O)O)c1` was tested, and the Potency was “inactive”.
With `N[C@@H](C(=O)O)c1ccc(C(=O)O)cc1` the Potency was “inactive”.
`O=C(Nc1cc(C(=O)Nc2ccc(S(=O)(=O)O)cc2S(=O)(=O)O)cc(C(=O)Nc2ccc(S(=O)(=O)O)cc2S(=O)(=O)O)c1)Nc1cc(C(=O)Nc2ccc(S(=O)(=O)O)cc2S(=O)(=O)O)cc(C(=O)Nc2ccc(S(=O)(=O)O)cc2S(=O)(=O)O)c1` was tested, and the Potency was 1 µM (active).
`CC1(COc2ccc(C[C@H]3SC(=O)NC3=O)cc2)CCCCC1` was tested, and the Potency was 79.4 µM (active).
For `O=C(OC1Cc2c(O)cc(O)cc2OC1c1cc(O)c(O)c(O)c1-c1c(C2Oc3cc(O)cc(O)c3CC2OC(=O)c2cc(O)c(O)c(O)c2)cc(O)c(O)c1O)c1cc(O)c(O)c(O)c1` (stereo not given), the Potency was 50.1 µM (active).
